Measurements taken from PubChem BioAssay.
Activity calls are given as the source filed them.

Tests used:
[1] = compound effects on lung adenocarcinoma cell viability – A549, calcein-AM fluorescence, 48 h, basal, profiling panel (AID 1162); conditions: higher = more signal; further: test concentration not given here
[2] = compound effects on differentiated 3T3-L1 adipocyte viability – cell-based, 3T3-L1 adipocytes, calcein-AM fluorescence, 48 h, basal, profiling panel (AID 1163); conditions: 3T3-L1 adipocytes viability, higher = more signal; further: test concentration not given here
[3] = compound effects on hepatocellular carcinoma cell viability – HepG2, calcein-AM fluorescence, 48 h, basal, profiling panel (AID 1164); conditions: higher = more signal; further: test concentration not given here
[4] = compound effects on multiple myeloma cell viability – MM1S, calcein-AM fluorescence, 48 h, basal, profiling panel (AID 1165); conditions: higher = more signal; further: test concentration not given here
[5] = calcein-AM signal in unstimulated myeloma cells – cell-based, calcein-AM fluorescence, 48 h, PK04 Diversity Set, profiling panel (AID 1166); conditions: RPMI8226 myeloma viability, higher = more signal;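 further: cells grown under basal conditions without added stimulus; test concentration not given here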
[6] = JC-1 mitochondrial signal, unstimulated HepG2 cells – cell-based, JC-1 fluorescence, 24 h, 100 nL compound, profiling panel (AID 1167); conditions: HepG2 mitochondrial potential, higher = more signal; further: test concentration not given here
[7] = JC-1 mitochondrial signal, unstimulated adipocytes – cell-based, JC-1 fluorescence, 3T3-L1 adipocytes, 24 h, 100 nL compound, profiling panel (AID 1168); conditions: JC-1 mitochondrial fluorescence, higher = more signal, called active from +8 up or from −8 down; further: test concentration not given here
[8] = JC-1 mitochondrial signal, unstimulated myeloma cells – cell-based, JC-1 fluorescence, RPMI8226, 24 h, 100 nL compound, profiling panel (AID 1169); conditions: JC-1 mitochondrial potential fluorescence, higher = more signal; further: test concentration not given here
[9] = JC-1 mitochondrial signal, unstimulated MM1S myeloma – cell-based, JC-1 fluorescence, 24 h, 100 nL compound, profiling panel (AID 1170); conditions: MM1S mitochondrial potential, higher = more signal; further: test concentration not given here
[10] = resazurin metabolic signal in A549 cells – cell-based, resazurin fluorescence, 24 h, PK04 Diversity Set, profiling panel (AID 1171); conditions: A549 viability, higher = more signal, called active from +8 up or from −8 down; further: test concentration not given here
[11] = resazurin metabolic signal in HepG2 cells – cell-based, resazurin fluorescence, 24 h, PK04 Diversity Set, profiling panel (AID 1172); conditions: HepG2 viability, higher = more signal; further: test concentration not given here
[12] = budding yeast growth changes without added modifier – OD600, strain BY4716, 24 h, basal condition, primary screen (AID 1173); conditions: S. cerevisiae BY4716 growth, OD600, 24 h; higher = more signal, called active from +8 up or from −8 down
[13] = viability profiling in MM1S myeloma cells – cell-based, resazurin fluorescence, basal, 24 h, PK04 Diversity Set, profiling panel (AID 1174); conditions: higher = more signal, called active from +8 up or from −8 down; further: test concentration not given here
[14] = molecular target: Dihydroorotate dehydrogenase (quinone), mitochondrial (Plasmodium falciparum (isolate 3D7)) (UniProt Q08210); assay: inhibition of P. falciparum DHODH – biochemical, C-terminal His tag, absorbance 600 nm, primary screen (AID 1175); conditions: PfDHODH enzyme, DCIP absorbance 600 nm; higher = more signal, called active from +8 up or from −8 down;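 further: recombinant parasite enzyme with a five histidine tag at its C terminus; test concentration not given here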
Dihydroorotate dehydrogenase (quinone), mitochondrial (Plasmodium falciparum (isolate 3D7)), sequence (Q08210 whole entry, looked up): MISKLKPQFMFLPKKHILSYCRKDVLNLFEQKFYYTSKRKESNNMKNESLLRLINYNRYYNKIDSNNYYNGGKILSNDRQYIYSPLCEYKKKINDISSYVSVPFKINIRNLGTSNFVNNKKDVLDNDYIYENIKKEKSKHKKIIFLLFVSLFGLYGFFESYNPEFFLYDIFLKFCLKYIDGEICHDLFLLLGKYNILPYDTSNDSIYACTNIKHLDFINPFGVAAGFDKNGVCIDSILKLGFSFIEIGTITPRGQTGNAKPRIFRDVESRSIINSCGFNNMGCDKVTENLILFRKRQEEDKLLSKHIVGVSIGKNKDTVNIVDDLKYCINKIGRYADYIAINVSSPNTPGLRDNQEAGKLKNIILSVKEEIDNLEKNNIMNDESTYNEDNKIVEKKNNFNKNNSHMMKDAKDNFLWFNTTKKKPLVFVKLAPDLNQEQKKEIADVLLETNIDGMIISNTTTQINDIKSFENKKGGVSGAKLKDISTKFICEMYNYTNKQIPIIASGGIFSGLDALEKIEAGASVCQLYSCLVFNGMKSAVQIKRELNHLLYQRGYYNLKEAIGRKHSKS

[15] = growth modulation of vineyard yeast isolate – strain RM11-1a, OD600, basal, 24 h, primary screen (AID 1177);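 further: cultures grown under basal conditions with no added stressor; test concentration not given here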; conditions: S. cerevisiae RM11-1a growth, OD600, 24 h; higher = more signal, called active from +8 up or from −8 down
[16] = growth of efflux-deficient E. coli DRC39 – strain DRC39, OD650, 24 h, E. coli filamentation inducers, primary screen (AID 1178);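 further: growth measured as culture turbidity by optical density at 650 nm; test concentration not given here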; conditions: E. coli DRC39 acrAB, higher = more signal, called active from +8 up or from −8 down
[17] = growth of efflux-deficient E. coli DRC39 – strain DRC39, OD650, 48 h, E. coli filamentation inducers, primary screen (AID 1179);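 further: screen aims at cell division blockers that make cells filament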; conditions: E. coli DRC39 delta-acrAB growth, higher = more signal, called active from +8 up or from −8 down
[18] = viability profiling in RPMI8226 myeloma cells – cell-based, resazurin fluorescence, basal, 24 h, PK04 Diversity Set, profiling panel (AID 1180); conditions: higher = more signal;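 further: RPMI8826 multiple myeloma cell line at 5000 cells per well; test concentration not given here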
[19] = molecular target: E3 ubiquitin-protein ligase XIAP (Homo sapiens) (UniProt P98170); assay: small molecules binding XIAP protein – biophysical, small-molecule microarray, fluorescence 635 nm, primary screen (AID 1181); conditions: higher = more signal;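 further: score merges 667 nm emission and signal to noise over triplicate slides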
E3 ubiquitin-protein ligase XIAP (Homo sapiens), sequence (P98170 whole entry, looked up): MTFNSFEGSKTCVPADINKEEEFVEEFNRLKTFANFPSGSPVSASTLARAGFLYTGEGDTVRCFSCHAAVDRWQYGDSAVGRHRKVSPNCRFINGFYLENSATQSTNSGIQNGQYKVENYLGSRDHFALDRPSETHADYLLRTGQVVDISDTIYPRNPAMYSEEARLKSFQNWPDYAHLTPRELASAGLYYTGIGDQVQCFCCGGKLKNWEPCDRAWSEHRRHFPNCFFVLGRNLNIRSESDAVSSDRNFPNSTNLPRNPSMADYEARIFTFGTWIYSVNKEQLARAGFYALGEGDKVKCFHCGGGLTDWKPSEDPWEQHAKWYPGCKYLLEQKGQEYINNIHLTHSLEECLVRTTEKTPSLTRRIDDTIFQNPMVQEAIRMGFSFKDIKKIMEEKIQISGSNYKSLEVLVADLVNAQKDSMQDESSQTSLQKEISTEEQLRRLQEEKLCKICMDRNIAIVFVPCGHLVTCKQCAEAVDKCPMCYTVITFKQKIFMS

Structure (SMILES)	z-score [1]	z-score [2]	z-score [3]	z-score [4]	z-score [5]	z-score [6]	z-score [7]	z-score [8]	z-score [9]	z-score [10]	z-score [11]	z-score [12]	z-score [13]	composite z-score [14]	z-score [15]	z-score [16]	z-score [17]	z-score [18]	composite z-score [19]
C=CCC(OC(C)=O)[C@@H]1[C@@H](N(Cc2cc3ccccc3o2)C(=O)c2ccc(C)cc2)c2cc(OCCCO)ccc2N1C(=O)c1ccc2ccccc2n1 (stereo partly drawn)	2.73	0.362	1.54	0.906	1.09	2.46	1.5 (inactive)	0.648	1.19	1.66 (inactive)	1.8	-0.934 (inactive)	1.37 (inactive)	0.309 (inactive)	-0.0157 (inactive)	1.74 (inactive)	1.42 (inactive)	0.585	0.437
COc1ccc(-c2ccccc2[C@@H]2N[C@H](C(=O)O)CC[C@H]2C)cc1	0.212	1.63	-0.428	1.09	-0.372	0.924	0.366 (inactive)	0.1	0.614	0.597 (inactive)	0.0637	-0.611 (inactive)	1.37 (inactive)	0.577 (inactive)	0.649 (inactive)	-0.892 (inactive)	0.0279 (inactive)	1.61	-0.113
C[C@@H]1NC(=O)CC=C[C@@H](C)[C@@H]2C=C[C@H](O)[C@@H](COC(=O)[C@H](C)NC(=O)CC=C[C@@H](C)[C@@H]3C=C[C@H](O)[C@@H](COC1=O)O3)O2	0.362	1.59	-0.195	0.188	-1.38	1.1	0.863 (inactive)	0.21	0.665	-0.756 (inactive)	-0.0969	-2.21 (inactive)	0.668 (inactive)	0.633 (inactive)	-1.76 (inactive)	0.953 (inactive)	0.264 (inactive)	0.526	-0.135
CN(C)CCCC[C@@H]1NC(=O)[C@@H]2C[C@H](C(=O)NCCCCCNC(=O)CS)[C@H](c3ccc(O)cc3)N2C1=O	0.748	0.387	-1.02	-0.0855	0.262	1.61	0.642 (inactive)	-0.238	0.422	-0.207 (inactive)	-0.23	-0.312 (inactive)	1.01 (inactive)	-1.38 (inactive)	-1.13 (inactive)	0.964 (inactive)	0.809 (inactive)	0.975	0.104
CCN1C(C)=C(C(=O)OC)[C@@H](c2ccccc2)N2C(=O)[C@@]3(C(=O)OC)O[C@@]12[C@@H]1C(=O)N(C)C(=O)[C@@H]13	0.0516	0.59	-0.616	-1.51	0.68	0.684	1.15 (inactive)	0.644	-0.196	0.363 (inactive)	0.976	-0.684 (inactive)	0.947 (inactive)	1.18 (inactive)	0.335 (inactive)	-0.234 (inactive)	-0.992 (inactive)	1.09	-0.0454
COC(=O)c1c(CC[C@@H](CO)NC(=O)N[C@H](Cn2cc(-c3cncn3C)nn2)C(C)C)oc(C(C)=O)c1C(=O)OC	0.128	1.93	-0.102	0.191	-0.344	0.57	1.43 (inactive)	-0.444	-0.289	-0.169 (inactive)	-0.623	-0.476 (inactive)	0.254 (inactive)	-4.63 (inactive)	-1.06 (inactive)	2.37 (inactive)	1.47 (inactive)	-0.0832	-0.0884
NC(=O)NCC#Cc1ccc2c(c1)[C@]1(C(=O)N2)[C@H](C(=O)N2CCCCCCC2)[C@H]2C(=O)O[C@H](c3ccccc3)[C@H](c3ccccc3)N2[C@@H]1c1ccccc1OCCO	-0.21	1.36	-0.0395	-2.48	-0.583	-1.25	1.03 (inactive)	-0.56	-0.693	1.28 (inactive)	0.237	-0.643 (inactive)	1.4 (inactive)	-0.121 (inactive)	0.827 (inactive)	0.218 (inactive)	0.125 (inactive)	1.13	0.306
